# In PubChem BioAssay:
# Values joined by “and” are separate entries in the source; they are usually repeats but may differ in a detail not shown here. Identical values can stand only once. For part of these data: Potency and affinity values are given separately. Active and inactive are the calls of the source. Unless noted, no stated cut-off is given here; in the data, active means parasite load remaining mostly below about 12% (no sharp cut-off); inactive means mostly above about 10%.
# Legend:
# [1] = liver-stage malaria parasite growth inhibition, primary screen, cell-based, HepG2, luciferase luminescence, HepG2 viability (AID 624349);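 further: 100% = mean of DMSO negative control wells on the same plate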; conditions: P. berghei liver stage in HepG2, luciferase luminescence, concentration not given here; parasite load remaining: stronger effect = lower value; viability: measured here: HepG2 viability without parasites
# [2] = system: Hepatitis C virus NS3 helicase; assay: HCV NS3 helicase inhibitors, primary screen, biochemical, fluorescence polarization, LOPAC1280 library (AID 687035; in the data active means inhibition above about 37%); conditions: Purified HCV NS3 helicase, Cy5-dT15 ssDNA binding fluorescence polarization; stronger effect = higher value; concentration not given here
# [3] = Cy5 fluorescence quenching or enhancement artefacts, artefact control for HCV NS3 helicase inhibitor project, biochemical, LOPAC1280 (AID 687037; call rule not given here); conditions: Cy5-DNA-NS3h complex fluorescence interference counterscreen
# [4] = Cy5 fluorescence interference with SSB-bound oligo, artefact control for HCV NS3 helicase inhibitor project, biochemical, NIH Clinical Collection, E. coli SSB (AID 743268; call rule not given here)
# [5] = system: Hepatitis C virus NS3 helicase; assay: HCV NS3 helicase inhibitors, primary screen, biochemical, fluorescence polarization, NIH Clinical Collection (AID 743270; call rule not given here); conditions: NS3 helicase binding to Cy5-dT15 DNA, stronger effect = higher value, concentration not given here
# [6] = target: Single-stranded DNA-binding protein (Escherichia coli (strain K12)) (UniProt P0AGE0); assay: E. coli SSB displacement from DNA, counter-screen for HCV NS3 helicase inhibitor project, biochemical, fluorescence polarization, NIH Clinical Collection (AID 743271; in the data active means inhibition above about 28%); conditions: stronger effect = higher value, concentration not given here
# [7] = fluorescence interference in NS3h assay format, artefact control for HCV NS3 helicase inhibitor project, biochemical, NIH Clinical Collection (AID 743272; call rule not given here;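 further: HCV NS3 helicase with a Cy5 labelled single stranded DNA probe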); conditions: fluorescence interference counterscreen, stronger effect = lower value
# [8] = stimulators of nuclear beta-catenin in C2C12, primary screen, imaging, WNT3A-conditioned medium, mouse C2C12, NPC library (AID 1117326; in the data active means nuclear beta-catenin stimulation mostly above about 4.2%, no sharp cut-off; inactive means mostly below about 10%); conditions: stronger effect = higher value
# [9] = stimulators of insulin release from INS-1E, primary screen, cell-based, 5 mM glucose, NPC library (AID 1117329;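 active means compound raises insulin release from rat beta cells at 5 mM glucose, no numeric limit stated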); conditions: rat INS-1E insulin secretion, at 10 µM, stronger effect = higher value
# [10] = growth inhibition of GSK3B-pretreated HCT116 cells – cell-based, CellTiter-Glo, 0.2 to 20 µM (AID 1117336;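 active means compounds lowering colon cancer cell viability after pretreatment blocking the GSK3B kinase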); conditions: HCT116 viability after GSK3B inhibitor, at 20 µM, stronger effect = higher value
# [11] = inhibition of endothelial tube formation, primary screen, imaging, VEGF stimulated, CD31 staining, tube area, NPC library (AID 1117340;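 active means compound that reduces growth-factor-driven endothelial tube area in a mixed cell culture, no cutoff stated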); conditions: VEGF-stimulated ADSC/ECFC co-culture, at 10 µM, stronger effect = higher value
# [12] = glucagon-like peptide 1 release enhancers, primary assay, NCI-H716 cell line, NPC library (AID 1117341;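 active means compound raises GLP1 secretion from the human gut endocrine cells, with no numeric limit stated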); conditions: NCI-H716 cells, at 10 µM, stronger effect = higher value
# [13] = HCT116 colon cancer cell growth inhibition, primary screen, CellTiter-Glo luminescence, NPC library (AID 1117342;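 active means compounds that lower survival of HCT116 colon cancer cells in the luminescence readout, no numeric limit stated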); conditions: at 20 µM (top of the series)
# [14] = CellTiter-Glo luminescent readout of SW480 viability loss, NPC library primary (AID 1117343;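 active means compounds that lower viability of the colon cancer cells in the luminescence readout, with no numeric limit stated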); conditions: CellTiter-Glo luminescence; at 20 µM (top of the series)
# [15] = decreased DLD-1 cellular survival, CellTiter-Glo luminescent readout, NPC compound collection, primary HTS (AID 1117346;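 active means compounds that lower survival of DLD-1 colon cancer cells in the luminescence readout, no cutoff given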); conditions: DLD-1 viability, CellTiter-Glo luminescence; at 20 µM (top of the series)
# [16] = system: Neuropilin-2 / VEGF-C interaction (human); assay: inhibitors of NRP2–VEGF-C binding, biochemical, microplate binding format, z-score (AID 743281; call rule not given here); conditions: microplate NRP2/VEGF-C binding assay; stronger effect = lower value
# [17] = target: Calcium-dependent protein kinase 1 (Plasmodium falciparum (isolate 3D7)) (UniProt P62344); assay: PfCDPK1 kinase inhibitors, biochemical, TCAMS library (AID 1159585; cut-off not given, nearly all actives have IC50 up to about 0.98 µM;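 further: inhibitors leave more ATP so luminescence rises with inhibition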); conditions: recombinant PfCDPK1, Kinase-Glo ATP depletion luminescence
# Calcium-dependent protein kinase 1 (Plasmodium falciparum (isolate 3D7)), sequence (P62344 whole entry, looked up): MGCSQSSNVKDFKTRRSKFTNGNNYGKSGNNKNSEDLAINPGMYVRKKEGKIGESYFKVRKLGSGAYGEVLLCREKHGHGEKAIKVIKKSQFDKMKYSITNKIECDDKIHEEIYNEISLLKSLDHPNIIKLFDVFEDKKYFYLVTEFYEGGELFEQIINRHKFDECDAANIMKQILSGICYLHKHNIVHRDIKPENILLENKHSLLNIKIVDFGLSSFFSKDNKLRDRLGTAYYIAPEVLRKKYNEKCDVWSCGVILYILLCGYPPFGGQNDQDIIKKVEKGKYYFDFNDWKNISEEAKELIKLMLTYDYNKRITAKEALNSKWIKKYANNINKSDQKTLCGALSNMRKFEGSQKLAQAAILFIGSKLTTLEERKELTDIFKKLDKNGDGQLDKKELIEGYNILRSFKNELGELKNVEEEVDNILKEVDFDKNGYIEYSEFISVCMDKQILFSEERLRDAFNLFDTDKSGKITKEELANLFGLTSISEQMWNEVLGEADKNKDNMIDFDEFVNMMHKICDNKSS
# [18] = target: Plasmodium falciparum protein kinase 6 (PK6, PF3D7_1337100) (UniProt Q8IDW1); assay: PfPK6 kinase inhibitors, biochemical, TCAMS library (AID 1159586; call rule not given here); conditions: recombinant PfPK6, Kinase-Glo ATP depletion luminescence
# Plasmodium falciparum protein kinase 6 (PK6, PF3D7_1337100), sequence (Q8IDW1 1-305): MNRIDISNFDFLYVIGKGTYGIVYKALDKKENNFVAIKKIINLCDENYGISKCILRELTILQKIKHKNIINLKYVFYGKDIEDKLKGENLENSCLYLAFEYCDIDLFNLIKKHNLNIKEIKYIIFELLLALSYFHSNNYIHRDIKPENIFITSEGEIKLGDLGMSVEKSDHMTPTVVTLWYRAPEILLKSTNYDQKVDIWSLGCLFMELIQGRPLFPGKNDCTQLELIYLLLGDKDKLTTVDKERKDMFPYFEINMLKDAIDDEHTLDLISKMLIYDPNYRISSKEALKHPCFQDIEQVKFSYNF
SMILES,parasite load remaining [1],viability [1],inhibition [2],fluorescence ratio (interference) [3],fluorescence ratio [4],inhibition [5],inhibition [6],fluorescence ratio [7],nuclear beta-catenin stimulation ([8]; at 10 µM),"nuclear beta-catenin stimulation ([8]; stimulation, at 2 µM) [%]",insulin secretion stimulation [9],viability decrease [10],tube area decrease [11],GLP1 secretion stimulation [12],inhibition of viability [13],viability decrease (inhibition) [14],viability decrease (inhibition) [15],z-score [16],outcome [17],outcome [18]
Clc1ccc2nsnc2c1NC1=NCCN1,61.3% (inactive) and 52.1% (inactive),95.4% and 240%,-3% (inactive),1 (inactive),1.05 (inactive),-5% (inactive),-2.76% (inactive),0.99 (inactive),0.6% (inactive),-0.6,0.4% (inactive),1.1% (inactive),-9.7% (inactive),2.7% (inactive),11.7% (inactive),8% (inactive),6% (inactive),,,
Cc1c(Nc2ncccc2C(=O)O)cccc1C(F)(F)F,99.9% (inactive) and 46.5% (inactive),95.4% and 105%,,,,,,,4.9% (inactive),-0.2,-1.5% (inactive),-24.9% (inactive),5.8% (inactive),-1.7% (inactive),0.73% (inactive),75.8% (active),21.9% (inactive),,,
COc1ncnc(NS(=O)(=O)c2ccc(N)cc2)c1OC,74.2% (inactive) and 31.5% (inactive) and 37.8% (inactive),68.7% and 97% and 73.5%,,,,,,,4.7% (inactive),3.5,0.1% (inactive),-6.5% (inactive),-10.7% (inactive),8.3% (inactive),-1.93% (inactive),-16.8% (inactive),-22.2% (inactive),,,
Oc1ccc(OCc2ccccc2)cc1,144% (inactive),102%,,,,,,,2.5% (inactive),1.1,-0.6% (inactive),-36.6% (inactive),0.5% (inactive),2.7% (inactive),-6.37% (inactive),5.3% (inactive),4.6% (inactive),,,
CCN1CCC[C@H]1CNC(=O)c1c(O)c(Cl)cc(Cl)c1OC,132% (inactive) and 60.7% (inactive),135% and 99%,-2% (inactive),1 (inactive),0.94 (inactive),1.19% (inactive),7.6% (inactive),0.77 (active),0.6% (inactive),3.4,-0.9% (inactive),-21% (inactive),-4.8% (inactive),2.2% (inactive),9.13% (inactive),-26.4% (inactive),-11.6% (inactive),-0.335 (inactive),,
Cc1cnc(C(=O)O)c[n+]1[O-],22.9% (inactive),79.5%,,,,,,,2.4% (inactive),1.1,3.6% (inactive),-16.5% (inactive),9.6% (inactive),-4.7% (inactive),3% (inactive),14.8% (inactive),-0.8% (inactive),,,
O=P(O)(O)C(O)(Cc1cccnc1)P(=O)(O)O,12.3% (inactive) and 1.41% (inactive),96.3% and 95%,,,,,,,-1.2% (inactive),-0.8,-1.8% (inactive),5.7% (inactive),18.1% (inactive),0.1% (inactive),5.33% (inactive),-18.5% (inactive),-4.9% (inactive),,,
COc1cc(C(=O)OCCCN2CCCN(CCCOC(=O)c3cc(OC)c(OC)c(OC)c3)CC2)cc(OC)c1OC,44% (inactive) and 120% (inactive) and 14% (inactive),47.9% and 91.2% and 76.5%,-3% (inactive),1 (inactive),,,,,1.3% (inactive),1.7,79.2% (active),38.2% (inactive),4.6% (inactive),7.5% (inactive),77.6% (active),92.3% (active),24% (inactive),,,
Cc1nc(N)nc(N)c1-c1ccc(Cl)c(Cl)c1,,,,,,,,,42.9% (active),55.1,1.95% (inactive),101% (active),-11.8% (inactive),2.8% (inactive),95.5% (active),131% (active),68.5% (active),,inactive,inactive
O=NN(CCCl)C(=O)NC1CCCCC1,11.7% (inactive),78%,,,,,,,11.8% (inactive),3.7,-0.3% (inactive),11.8% (inactive),56.7% (active),-0.1% (inactive),-0.2% (inactive),57.8% (active),3.5% (inactive),,,
Cc1cc2c(C(C)C)c(O)c(O)c(C=O)c2c(O)c1-c1c(C)cc2c(C(C)C)c(O)c(O)c(C=O)c2c1O,56.7% (inactive),83.7%,-1% (inactive),0.9 (inactive),,,,,64.5% (active),6.3,0.5% (inactive),82% (active),110% (active),76.4% (active),91.7% (active),108% (active),64.1% (active),,,
COc1cc2c(cc1OC)-c1cc(=Nc3c(C)cc(C)cc3C)n(C)c(=O)n1CC2,22.9% (inactive),56.5%,1% (inactive),0.9 (inactive),,,,,1.1% (inactive),-0.6,1.3% (inactive),91.5% (active),-11.8% (inactive),12.7% (inactive),71.2% (active),120% (active),66.5% (active),,inactive,inactive
CC(C)(C(=O)c1cccnc1)c1cccnc1,42.4% (inactive) and 90.8% (inactive) and 15.1% (inactive),102% and 94.8% and 117%,,,1.03 (inactive),1.36% (inactive),1.05% (inactive),0.96 (inactive),4.8% (inactive),1.3,0.7% (inactive),-5.6% (inactive),4.4% (inactive),0.8% (inactive),0.97% (inactive),1.2% (inactive),-9.4% (inactive),,,
